AmpC inh no detg – blocks E. coli AmpC beta-lactamase in detergent-free assay; AmpC nitrocefin hydrolysis, absorbance 480 nm, 0.0001% Triton; Potency, µM (doses to about 57.1 µM), inactives show at the highest dose activity change, negative = inhibition, usual class: inhibitors; 330,000 tested, 0.52% active;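 note: plate controls were no compound for no effect and no enzyme for full effect; nearly all actives have a fitted effect of over 20% in size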
Target sequence (P00811 whole entry, looked up): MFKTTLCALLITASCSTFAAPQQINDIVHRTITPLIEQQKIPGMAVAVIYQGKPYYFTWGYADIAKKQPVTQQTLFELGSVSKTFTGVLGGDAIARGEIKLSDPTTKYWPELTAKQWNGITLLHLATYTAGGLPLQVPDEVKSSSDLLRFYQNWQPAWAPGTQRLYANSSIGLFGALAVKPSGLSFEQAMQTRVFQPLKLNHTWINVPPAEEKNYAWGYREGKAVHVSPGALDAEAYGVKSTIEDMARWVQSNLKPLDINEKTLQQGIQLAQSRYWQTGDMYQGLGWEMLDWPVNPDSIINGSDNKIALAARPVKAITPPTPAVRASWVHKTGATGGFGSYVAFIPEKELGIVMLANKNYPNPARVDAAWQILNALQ
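20 mM phosphate pH 7.0 + 0.01% (detergent screen) or 0.0001% Triton X-100; 5.3 nM AmpC reagent; cpd preinc 15 min RT; nitrocefin (800 uM stock) to start; A480 q20 s × 4 min; Activity was normalised to no-enzyme and no-compound control wells.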
AmpC detergent – AmpC beta-lactamase inhibition with detergent present; P00811; 370,000 tested, 0.041% active; AID 485294; AmpC hydrolysis of nitrocefin, absorbance 480 nm, 0.01% Triton; Potency, µM (titrated, usually from 114 µM), for inactives: top-dose activity change, negative = inhibition, usual class: inhibitors;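 note: 0% = no-compound wells and -100% = no-enzyme wells; nearly all actives have a fitted effect of over 25% in size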
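AmpC (5.3 nM in the dispensed reagent) in 20 mM phosphate pH 7.0 with 0.01% (detergent screen) or 0.0001% Triton X-100 was preincubated with compounds for 15 min at room temperature. Nitrocefin was then added from an 800 uM solution, and hydrolysis was followed at 480 nm.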
Numbers without * were called inactive; u = inconclusive; x = no result given. This is one part of a sample in which hits are shown more often than they occur. Calls come from the whole dose curve; as a rule, active = well fitted curve in the direction sought with a large enough effect; inconclusive = small, poorly fitted or top-dose-only effect, or another doubt; inactive = no such curve, though single readings can be large; an effect the other way counts as inactive or inconclusive. Potency is the fitted concentration of half-maximal effect.

SMILES	AmpC inh no detg	AmpC detergent
COC(=O)C1=C(C)OC(N)=C(C#N)C1c1ccccc1 (stereo not given)	-17.8%	-3.7%
CCOc1ccc(OCC)c(NC(=O)c2csc3c2CCCC3)c1	x	24.5%
O=c1cc(-c2ccc(F)cc2)[nH][nH]1	-39.1%	-13.9%
O=C(CCCCn1c(=O)c2ccccc2n(Cc2cccc(F)c2)c1=O)NCCc1ccccc1	x	2.5%
COc1cccc(C(=O)NCC(c2ccc(N(C)C)cc2)N2CCc3ccccc32)c1 (stereo not given)	x	25.4%
CC(C)c1ccc(C(=O)NC(=S)Nc2ccc3[nH]c(=O)[nH]c3c2)cc1	8.91µM*	0.7%
COc1ccc(OC)c(S(=O)(=O)Nc2cc3c(C(C)=O)c(C)oc3c3ccccc23)c1	x	6.2%
O=C(/C=C/c1cn(CC(O)CN2CCCCCC2)c2ccccc12)c1ccc(Br)cc1 (stereo not given)	x	23.8%
O=C(Nc1cc(Sc2ccccn2)cc([N+](=O)[O-])c1)c1cccc(Cl)c1	-40.6%	5.1%
O=C(CSc1nc2ccccc2n1CCc1ccccc1)c1ccc(O)c(O)c1	15.8µM*	2.0%
COc1ccc(/C=N/OCC(=O)N=Nc2c(O)[nH]c3ccc(Br)cc23)cc1OC	3.16µM*	0.1%
O=C(N/N=C/c1ccoc1)c1ccccc1Br	-26.1%	-6.4%
CC1Oc2cc3c(-c4c(O)cc(O)c5c(O)c6c(cc45)OC(C)C(C)C6=O)c(O)cc(O)c3c(O)c2C(=O)C1C (stereo not given)	22.4µM*	u
O=C(C[n+]1cccc2ccccc21)c1ccc(Br)cc1	-22.5%	u
COc1cccc(Cn2c(=O)n(-c3cccc(Cl)c3C)c(=O)c3c4c(sc32)CN(C(C)=O)CC4)c1	x	6.2%
CCOC(=O)COc1ccc(F)cc1C(=O)c1ccn2nc(-c3ccc(Cl)cc3)cc2n1	x	-3.0%
CCOC(=O)c1c(C)oc2nc(C)nc(NCc3ccc(F)cc3)c12	x	14.6%
CCOC(=O)c1cccc(NS(=O)(=O)c2ccc3[nH]c4c(c3c2)CCCC4)c1	x	-3.3%
Cc1ccn2cc(CCNC(=O)Cc3cccs3)nc2c1	-7.1%	7.1%
Cc1ccc(SCc2cc(=O)[nH]c(/N=C(\N)Nc3ccccc3Sc3ccccc3)n2)cc1	-21.7%	u
Cc1ccc(NC(=S)Nc2cccnc2)c(S(=O)(=O)N2CCCCC2)c1	14.1µM*	-14.0%
COc1ccc(/C(C)=N/NC(=O)c2ccc(NS(=O)(=O)c3cccs3)cc2)cc1	10µM*	-9.6%
COc1ccc(Nc2oc(/C=C/c3cc(OC)c(OC)c(OC)c3)nc2C#N)cc1	x	4.2%
Cc1ccc(NC(=O)C2CCCN(S(=O)(=O)c3c(C)nn(C)c3C)C2)c(C)c1 (stereo not given)	x	-4.4%
CC(C)COc1ccc(C(=O)Nc2onc3c2CCCC3)cc1	x	15.4%
SMILES	AmpC inh no detg	AmpC detergent
CS(=O)(=O)N1CCN(c2ccccc2NC(=S)NC(=O)c2cccs2)CC1	-15.6%	-1.7%
CCn1nc([N+](=O)[O-])c(C(C#N)c2nc3ccccc3n2C)c(Cl)c1=O (stereo not given)	-36.4%	-11.5%
Cc1csc(SCC(=O)Nc2ccccc2C)n1	-8.9%	-13.0%
CCC(Oc1ccccc1)C(=O)NC1C(=O)N2C1SC(C)(C)C2C(=O)O (stereo not given)	28.2µM*	31.6µM*
O=C1NC[C@H](c2ccccc2)N(CC2CCCCC2)C1=O	-8.8%	-7.9%
CCCC(=O)Nc1ccc(Cl)c(NC(=O)c2cccnc2)c1	0.159µM*	-3.0%
Cc1ccc(C2(C)NC(=O)N(CC(=O)c3ccc(Cl)s3)C2=O)cc1 (stereo not given)	28.2µM*	-9.2%
COCCn1c(Sc2nc(C)cs2)nc2c1c(=O)[nH]c(=O)n2C	0.159µM*	-0.7%
Cc1ccc(C2CC(=O)N(Cc3ccccc3)c3c2c(C)nn3-c2nc(C)cc(C)n2)cc1 (stereo not given)	x	13.1%
COCCNC(=O)/C(C#N)=C/c1cn(CC(=O)NCc2ccco2)c2ccccc12	8.6%	-5.3%
CCc1ccc(C(=O)c2cn(CC(=O)Nc3ccc4c(c3)OCO4)c3ccc(OC)cc3c2=O)cc1	x	-5.0%
O=C(N/N=C/c1ccc(O)cc1O)c1ccc(CN2C(=O)c3cccc4cccc2c34)cc1	7.08µM*	0.9%
CC(=O)NC(CCS(C)(=O)=O)C(=O)Nc1ccccc1 (stereo not given)	5.01µM*	u
O=C(Cn1cc(S(=O)(=O)Cc2ccc(F)cc2)c2ccccc21)NCCc1ccccc1	x	2.7%
COc1ccccc1-c1ccc(/C=C2/C=C(CC(C)C)OC2=O)o1	u	-13.4%
CC1=C(C(=O)O)N2C(=O)C(NC(=O)c3ccccc3Cl)C2SC1 (stereo not given)	-31.0%	70.8µM*
COc1cccc(NC(=O)c2nc3nc(C)cc(C(F)F)n3n2)c1	44.7µM*	-10.5%
Cc1cccc(C)c1Nc1nnc(SCC(=O)c2ccc3c(c2)NC(=O)CO3)s1	25.1µM*	-4.2%
Cc1cc(O)c(C=O)c2c1C(=O)Oc1c(CO)c(O)c3c(c1O2)C(O)OC3=O (stereo not given)	-40.5%	50.1µM*
Cc1ccc(C(=O)NNC(=O)c2cc3ccccc3cc2O)cc1	28.2µM*	-14.8%
O=C(Cc1ccccc1Cl)Nc1ccc(S(=O)(=O)Nc2nccs2)cc1	-40.2%	5.5%
CCc1ccc2oc(-c3cccc(NC(=O)C(C)(C)Oc4ccc(Br)cc4)c3)nc2c1	x	2.6%
O=C(CCCCCNC(=S)Nc1ccc(Cl)cc1)C[N+](=O)[O-]	20µM*	0.0%
CCCN1C(=O)c2cc(C(=O)NC3CCCCCC3)ccc2C1O (stereo not given)	1.41µM*	u
Cc1ccc(C)c(Nc2ncnc3c2cnn3-c2ccc(F)cc2)c1	x	2.2%
SMILES	AmpC inh no detg	AmpC detergent
CCOC(=S)SCC(=O)Nc1nccs1	-12.2%	-4.7%
COc1ccc(-c2noc(-c3nnn(-c4cc(C)ccc4C)c3N)n2)cc1	x	12.5%
Cc1ccccc1NC(=O)CSc1nc2c(oc3ccccc32)c(=O)n1Cc1ccco1	x	3.4%
COc1ccccc1NC(=O)c1oc2ccccc2c1NC(=O)Cc1cccs1	x	7.9%
COc1cc(/C=C/C(=O)OCC(=O)NCc2ccco2)ccc1O	-22.1%	-19.3%
Cc1[nH]c2ccc(C(=O)O)cc2c1C	-10.0%	-9.1%
Cn1cccc1C(=O)NC(=O)CSc1nc2ccccc2s1	15.8µM*	-1.6%
Cc1cccc(C(=O)CC(=O)c2cc(Cl)ccc2O)c1	-40.8%	-6.8%
CCc1nnc2c(Nc3ccc(N(CC)CC)cc3C)nc3ccccc3n12	x	-0.2%
CN(C)CCNc1c(N)c(=O)oc2ccccc12	102.3%	-4.6%
CCN(CC)c1ccc(NC(=O)COc2ccc(C#N)cc2)cc1S(=O)(=O)Nc1ccc(OC)cc1	5.01µM*	-0.6%
COc1cc(NC(=O)NC(C)c2c(-n3cccc3)sc3c2CCN(C)C3)cc(OC)c1 (stereo not given)	x	4.3%
CCn1ncc(Br)c1C(=O)NC(C)c1ccccc1 (stereo not given)	-9.1%	3.3%
CC(CNC(=O)c1ccc2nc(Cc3ccccc3)oc2c1)c1ccccc1 (stereo not given)	x	-3.5%
COc1ccc(/C=C2/C(=O)N(Cc3ccccc3)N=C2C)cc1	1.0%	-4.9%
O=C1CCC/C(=N/NC(=O)c2cc(NS(=O)(=O)c3cccs3)cc(NS(=O)(=O)c3cccs3)c2)C1	11.2µM*	-4.0%
CC(OC(=O)CNS(=O)(=O)c1ccc2ccccc2c1)C(=O)N(C)c1ccccc1 (stereo not given)	72.7%	0.0%

High-throughput results deposited in PubChem BioAssay by National Center for Advancing Translational Sciences (NCATS).
